Common to all, as to test: DAPPL (digital affinity profiling via proximity ligation, sequencing); 10 mM Tris-HCl pH 7.5, 50 mM NaCl, 1 mM DTT, 4% glycerol, room temperature, 30 min; GST-TFs on glutathione beads, 16-mer random dsDNA library, 0.1% formaldehyde crosslink after washing; high values mean tight binding
In one test the target is T1, FEV (Homo sapiens, UniProt Q99581 1-238).
T1 sequence: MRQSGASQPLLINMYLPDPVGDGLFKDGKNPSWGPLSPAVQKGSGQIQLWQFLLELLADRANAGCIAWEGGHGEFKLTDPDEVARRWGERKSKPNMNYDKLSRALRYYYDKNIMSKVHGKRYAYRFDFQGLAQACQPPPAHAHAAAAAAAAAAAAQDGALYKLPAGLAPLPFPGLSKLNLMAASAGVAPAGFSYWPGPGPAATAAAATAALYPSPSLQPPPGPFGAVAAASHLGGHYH
Particulars: protein: recombinant; tags: N-terminal GST; dsDNA, one strand shown. In short, it runs like this: (§1)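 Yeast served to express human transcription factors as GST fusions, which were then captured on glutathione beads and labelled with DNA barcodes. Pooled with a tag-only sample, they were incubated with 200 nmole of a 16-mer random double-stranded DNA library for 30 min at room temperature in Tris/NaCl/DTT/glycerol buffer, washed, crosslinked with 0.1% formaldehyde, ligated by proximity, amplified by PCR and sequenced. Dividing each hexamer's read frequency for a factor by its frequency for the tag-only sample gives the binding signal.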

For another test, the target named is ETV5 (Homo sapiens, UniProt P41161 1-510). The settings on record: protein: recombinant; tags: N-terminal GST; dsDNA, one strand shown. An outline of the steps: as §1
ETV5, sequence (P41161 whole entry): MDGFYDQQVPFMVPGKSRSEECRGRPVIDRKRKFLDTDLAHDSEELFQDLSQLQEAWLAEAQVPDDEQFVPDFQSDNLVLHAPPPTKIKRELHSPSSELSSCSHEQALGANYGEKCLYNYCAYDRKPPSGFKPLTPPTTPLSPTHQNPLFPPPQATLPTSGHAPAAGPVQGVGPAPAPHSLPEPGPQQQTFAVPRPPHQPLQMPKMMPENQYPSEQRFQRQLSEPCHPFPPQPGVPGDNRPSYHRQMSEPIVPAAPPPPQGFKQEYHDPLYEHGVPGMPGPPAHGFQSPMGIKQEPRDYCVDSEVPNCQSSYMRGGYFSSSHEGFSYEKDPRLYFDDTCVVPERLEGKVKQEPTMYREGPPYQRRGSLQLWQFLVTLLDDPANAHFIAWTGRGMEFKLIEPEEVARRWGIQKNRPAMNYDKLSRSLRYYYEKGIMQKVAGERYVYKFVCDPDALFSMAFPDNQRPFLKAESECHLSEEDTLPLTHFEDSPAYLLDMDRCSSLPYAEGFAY
A further test addresses HSF1 (Homo sapiens, UniProt Q00613 1-529). The settings on record: protein: recombinant; tags: N-terminal GST; chain copies: 3; dsDNA, one strand shown. An outline of the steps: as §1
A further test has as its target T2, SPIC (Homo sapiens, UniProt Q8N5J4 1-248).
T2 sequence: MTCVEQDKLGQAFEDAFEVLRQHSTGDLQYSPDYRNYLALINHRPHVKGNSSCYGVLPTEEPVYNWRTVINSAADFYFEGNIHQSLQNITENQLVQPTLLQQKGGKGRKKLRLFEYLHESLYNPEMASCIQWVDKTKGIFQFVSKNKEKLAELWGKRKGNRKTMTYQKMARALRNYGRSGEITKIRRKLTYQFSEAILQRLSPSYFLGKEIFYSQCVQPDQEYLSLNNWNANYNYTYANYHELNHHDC
The settings on record: protein: recombinant; tags: N-terminal GST; dsDNA, one strand shown. In short, it runs like this:
as §1

The next test deals with ELF4 (Homo sapiens, UniProt Q99607 1-663). Particulars: protein: recombinant; tags: N-terminal GST; dsDNA, one strand shown. An outline of the steps:
as §1

In a further test the target is T3, ELK4 (Homo sapiens, UniProt P28324-2 1-405).
T3 sequence: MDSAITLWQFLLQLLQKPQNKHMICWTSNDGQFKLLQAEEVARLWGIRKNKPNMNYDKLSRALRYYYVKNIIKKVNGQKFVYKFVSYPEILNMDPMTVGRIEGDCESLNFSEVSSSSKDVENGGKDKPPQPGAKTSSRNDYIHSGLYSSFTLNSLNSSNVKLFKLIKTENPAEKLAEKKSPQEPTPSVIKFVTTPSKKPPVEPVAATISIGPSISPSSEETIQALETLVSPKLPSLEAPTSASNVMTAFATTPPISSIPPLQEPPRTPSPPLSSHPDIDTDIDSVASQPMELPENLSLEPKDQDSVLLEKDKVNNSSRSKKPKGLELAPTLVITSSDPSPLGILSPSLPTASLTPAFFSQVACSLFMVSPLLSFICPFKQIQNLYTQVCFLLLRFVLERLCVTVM
Particulars: protein: recombinant; tags: N-terminal GST; dsDNA, one strand shown. An outline of the steps: as §1

The target of a further test is T4, ETV2 (Homo sapiens, UniProt O00321 1-342).
T4 sequence: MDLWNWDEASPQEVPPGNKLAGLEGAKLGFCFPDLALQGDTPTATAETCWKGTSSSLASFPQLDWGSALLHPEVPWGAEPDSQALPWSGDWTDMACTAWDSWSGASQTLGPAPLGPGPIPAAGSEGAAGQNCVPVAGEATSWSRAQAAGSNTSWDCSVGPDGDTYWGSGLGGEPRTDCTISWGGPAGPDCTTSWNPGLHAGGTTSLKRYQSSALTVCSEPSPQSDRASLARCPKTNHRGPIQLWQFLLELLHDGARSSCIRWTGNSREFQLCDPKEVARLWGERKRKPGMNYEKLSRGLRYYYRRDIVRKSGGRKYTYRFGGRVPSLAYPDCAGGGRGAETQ
Particulars: protein: recombinant; tags: N-terminal GST; dsDNA, one strand shown. An outline of the steps: as §1

Another test deals with T5, ELF3 (Homo sapiens, UniProt P78545 1-371).
T5 sequence: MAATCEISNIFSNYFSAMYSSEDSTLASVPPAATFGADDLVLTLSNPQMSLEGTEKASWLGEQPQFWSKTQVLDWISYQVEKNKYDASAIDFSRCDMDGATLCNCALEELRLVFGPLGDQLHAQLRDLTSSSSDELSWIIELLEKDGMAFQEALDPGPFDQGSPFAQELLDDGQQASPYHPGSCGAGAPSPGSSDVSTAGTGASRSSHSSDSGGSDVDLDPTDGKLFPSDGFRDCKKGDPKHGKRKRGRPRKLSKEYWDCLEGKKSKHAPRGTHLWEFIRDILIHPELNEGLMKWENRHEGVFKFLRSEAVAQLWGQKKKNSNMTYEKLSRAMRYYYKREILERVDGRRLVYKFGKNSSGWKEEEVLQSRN
Particulars: protein: recombinant; tags: N-terminal GST; dsDNA, one strand shown. In short, it runs like this: as §1

In the next test the target is CRX (Homo sapiens, UniProt O43186 1-299). Particulars: protein: recombinant; tags: N-terminal GST; dsDNA, one strand shown. An outline of the steps: as §1
CRX, sequence (O43186 whole entry): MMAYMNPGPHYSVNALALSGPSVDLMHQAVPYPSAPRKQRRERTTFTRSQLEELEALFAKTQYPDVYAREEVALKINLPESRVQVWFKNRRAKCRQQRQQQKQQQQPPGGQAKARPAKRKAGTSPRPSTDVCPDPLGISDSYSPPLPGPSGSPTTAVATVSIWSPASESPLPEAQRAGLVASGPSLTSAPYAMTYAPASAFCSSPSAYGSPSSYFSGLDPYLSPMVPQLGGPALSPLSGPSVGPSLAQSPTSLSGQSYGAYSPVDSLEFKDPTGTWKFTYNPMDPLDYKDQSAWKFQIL
Another test concerns the target ETV1 (Homo sapiens, UniProt P50549 1-477). The settings on record: protein: recombinant; tags: N-terminal GST; dsDNA, one strand shown. An outline of the steps: as §1
The target in the next test is T6, ERF (Homo sapiens, UniProt P50548 1-548).
T6 sequence: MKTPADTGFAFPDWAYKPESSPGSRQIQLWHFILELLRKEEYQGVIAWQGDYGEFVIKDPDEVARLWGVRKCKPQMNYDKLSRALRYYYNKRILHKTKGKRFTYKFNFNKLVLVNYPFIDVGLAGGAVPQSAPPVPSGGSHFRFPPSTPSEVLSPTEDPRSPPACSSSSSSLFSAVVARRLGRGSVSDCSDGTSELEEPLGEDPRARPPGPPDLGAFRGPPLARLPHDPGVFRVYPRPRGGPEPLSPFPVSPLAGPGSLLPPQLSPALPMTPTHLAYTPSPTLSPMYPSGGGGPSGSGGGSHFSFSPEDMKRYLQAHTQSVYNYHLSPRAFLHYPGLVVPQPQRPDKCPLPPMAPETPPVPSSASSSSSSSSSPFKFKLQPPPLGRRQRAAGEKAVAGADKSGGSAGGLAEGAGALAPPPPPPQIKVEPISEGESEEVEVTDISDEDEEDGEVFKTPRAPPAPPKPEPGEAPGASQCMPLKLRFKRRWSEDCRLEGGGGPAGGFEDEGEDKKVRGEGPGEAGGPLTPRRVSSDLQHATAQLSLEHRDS
The settings on record: protein: recombinant; tags: N-terminal GST; dsDNA, one strand shown. An outline of the steps: as §1

For the next test, the target named is T7, ETV3L (Homo sapiens, UniProt Q6ZN32 1-361).
T7 sequence: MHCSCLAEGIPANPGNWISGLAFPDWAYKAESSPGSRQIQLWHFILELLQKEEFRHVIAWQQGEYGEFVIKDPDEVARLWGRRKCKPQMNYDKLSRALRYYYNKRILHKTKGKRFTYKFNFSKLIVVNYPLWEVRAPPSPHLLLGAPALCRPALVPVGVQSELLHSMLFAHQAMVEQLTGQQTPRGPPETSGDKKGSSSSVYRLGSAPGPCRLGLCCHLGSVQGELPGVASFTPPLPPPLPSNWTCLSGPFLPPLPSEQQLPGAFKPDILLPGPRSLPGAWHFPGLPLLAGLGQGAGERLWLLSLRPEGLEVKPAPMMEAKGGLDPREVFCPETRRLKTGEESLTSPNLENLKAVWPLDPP
The settings on record: protein: recombinant; tags: N-terminal GST; dsDNA, one strand shown. In short, it runs like this: as §1

The target of another test is T8, ETS2 (Homo sapiens, UniProt P15036 1-469).
T8 sequence: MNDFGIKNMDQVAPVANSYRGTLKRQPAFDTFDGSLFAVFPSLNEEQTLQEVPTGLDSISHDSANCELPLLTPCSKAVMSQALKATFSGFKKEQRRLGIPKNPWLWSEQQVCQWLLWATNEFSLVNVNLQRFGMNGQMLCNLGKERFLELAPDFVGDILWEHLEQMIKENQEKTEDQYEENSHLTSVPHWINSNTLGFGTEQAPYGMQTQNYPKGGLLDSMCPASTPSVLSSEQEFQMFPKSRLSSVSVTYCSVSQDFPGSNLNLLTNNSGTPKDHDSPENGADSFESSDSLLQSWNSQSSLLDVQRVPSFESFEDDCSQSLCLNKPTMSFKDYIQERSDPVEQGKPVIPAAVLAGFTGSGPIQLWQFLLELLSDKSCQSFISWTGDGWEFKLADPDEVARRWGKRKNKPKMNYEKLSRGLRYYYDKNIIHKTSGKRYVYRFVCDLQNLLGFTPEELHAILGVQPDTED
Particulars: protein: recombinant; tags: N-terminal GST; dsDNA, one strand shown. In short, it runs like this:
as §1

A further test deals with T9, SPDEF (Homo sapiens, UniProt O95238 1-335).
T9 sequence: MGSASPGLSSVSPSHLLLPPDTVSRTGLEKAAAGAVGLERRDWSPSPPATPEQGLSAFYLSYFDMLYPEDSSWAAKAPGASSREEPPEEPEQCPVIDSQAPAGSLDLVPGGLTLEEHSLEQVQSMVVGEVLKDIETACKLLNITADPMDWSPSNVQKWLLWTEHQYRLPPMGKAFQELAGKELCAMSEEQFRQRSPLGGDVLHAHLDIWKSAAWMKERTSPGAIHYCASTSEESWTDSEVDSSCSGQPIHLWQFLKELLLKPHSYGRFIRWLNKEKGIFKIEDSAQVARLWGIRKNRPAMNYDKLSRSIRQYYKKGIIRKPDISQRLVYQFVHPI
The settings on record: protein: recombinant; tags: N-terminal GST; dsDNA, one strand shown. In short, it runs like this:
as §1

The next test concerns the target T10, ETV7 (Homo sapiens, UniProt Q9Y603 1-341).
T10 sequence: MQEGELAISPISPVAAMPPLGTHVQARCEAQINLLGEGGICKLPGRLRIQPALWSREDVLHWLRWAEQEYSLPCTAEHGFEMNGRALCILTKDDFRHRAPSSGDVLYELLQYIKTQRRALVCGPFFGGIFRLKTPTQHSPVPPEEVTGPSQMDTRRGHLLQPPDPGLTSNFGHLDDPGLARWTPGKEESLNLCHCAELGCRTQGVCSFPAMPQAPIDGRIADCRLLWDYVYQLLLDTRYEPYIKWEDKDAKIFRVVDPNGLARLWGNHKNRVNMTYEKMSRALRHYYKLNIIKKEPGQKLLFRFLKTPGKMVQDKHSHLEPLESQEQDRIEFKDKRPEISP
Particulars: protein: recombinant; tags: N-terminal GST; dsDNA, one strand shown. In short, it runs like this: as §1

Another test addresses T11, ELF5 (Homo sapiens, UniProt Q9UKW6-2 1-255).
T11 sequence: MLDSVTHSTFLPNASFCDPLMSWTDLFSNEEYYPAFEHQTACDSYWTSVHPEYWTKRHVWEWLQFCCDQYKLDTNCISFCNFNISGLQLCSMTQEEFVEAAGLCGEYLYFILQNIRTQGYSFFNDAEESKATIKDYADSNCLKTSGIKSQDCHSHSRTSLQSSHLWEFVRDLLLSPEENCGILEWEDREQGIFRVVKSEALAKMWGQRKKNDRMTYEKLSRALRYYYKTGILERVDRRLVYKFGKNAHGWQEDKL
The settings on record: protein: recombinant; tags: N-terminal GST; dsDNA, one strand shown. An outline of the steps: as §1

In another test the target is T12, ETV3 (Homo sapiens, UniProt P41162-2 1-143).
T12 sequence: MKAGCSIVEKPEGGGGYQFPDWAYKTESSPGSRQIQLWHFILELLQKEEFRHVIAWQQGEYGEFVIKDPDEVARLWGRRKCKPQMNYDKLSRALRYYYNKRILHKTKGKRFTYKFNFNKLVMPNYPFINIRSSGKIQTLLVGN
Particulars: protein: recombinant; tags: N-terminal GST; dsDNA, one strand shown. In short, it runs like this: as §1

A further test addresses ETV6 (Homo sapiens, UniProt P41212 1-452). The settings on record: protein: recombinant; tags: N-terminal GST; dsDNA, one strand shown. An outline of the steps: as §1

ELF4, sequence (Q99607 whole entry): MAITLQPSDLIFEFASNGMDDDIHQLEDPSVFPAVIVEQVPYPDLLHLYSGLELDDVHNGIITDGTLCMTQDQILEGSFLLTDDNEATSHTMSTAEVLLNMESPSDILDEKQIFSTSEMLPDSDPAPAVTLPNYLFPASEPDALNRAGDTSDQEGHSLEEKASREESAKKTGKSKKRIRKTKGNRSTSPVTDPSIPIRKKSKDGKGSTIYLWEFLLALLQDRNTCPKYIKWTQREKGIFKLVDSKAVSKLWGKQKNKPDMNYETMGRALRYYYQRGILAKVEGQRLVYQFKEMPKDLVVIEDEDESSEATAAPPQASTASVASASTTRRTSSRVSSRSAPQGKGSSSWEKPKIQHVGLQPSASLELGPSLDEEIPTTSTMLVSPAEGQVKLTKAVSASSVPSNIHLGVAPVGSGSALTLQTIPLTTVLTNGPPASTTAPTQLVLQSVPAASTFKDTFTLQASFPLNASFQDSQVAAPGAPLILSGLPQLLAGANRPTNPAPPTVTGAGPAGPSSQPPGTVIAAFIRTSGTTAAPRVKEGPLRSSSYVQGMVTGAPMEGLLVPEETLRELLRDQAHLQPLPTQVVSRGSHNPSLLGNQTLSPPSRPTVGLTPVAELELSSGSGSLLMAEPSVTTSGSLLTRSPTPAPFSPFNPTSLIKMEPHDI
ETV1, sequence (P50549 whole entry): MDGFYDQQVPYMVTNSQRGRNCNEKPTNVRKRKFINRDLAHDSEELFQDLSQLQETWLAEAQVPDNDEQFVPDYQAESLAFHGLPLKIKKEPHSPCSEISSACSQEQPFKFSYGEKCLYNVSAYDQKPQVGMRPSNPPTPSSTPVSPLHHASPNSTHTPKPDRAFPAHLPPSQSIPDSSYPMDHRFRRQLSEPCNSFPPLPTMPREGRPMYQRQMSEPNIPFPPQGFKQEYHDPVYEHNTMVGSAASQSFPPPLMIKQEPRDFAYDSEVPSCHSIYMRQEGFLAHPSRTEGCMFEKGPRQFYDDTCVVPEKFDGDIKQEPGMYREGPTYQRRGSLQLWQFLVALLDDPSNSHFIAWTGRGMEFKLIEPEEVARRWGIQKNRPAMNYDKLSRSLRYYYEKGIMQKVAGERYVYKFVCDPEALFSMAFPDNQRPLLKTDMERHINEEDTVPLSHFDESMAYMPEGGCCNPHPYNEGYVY
ETV6, sequence (P41212 whole entry): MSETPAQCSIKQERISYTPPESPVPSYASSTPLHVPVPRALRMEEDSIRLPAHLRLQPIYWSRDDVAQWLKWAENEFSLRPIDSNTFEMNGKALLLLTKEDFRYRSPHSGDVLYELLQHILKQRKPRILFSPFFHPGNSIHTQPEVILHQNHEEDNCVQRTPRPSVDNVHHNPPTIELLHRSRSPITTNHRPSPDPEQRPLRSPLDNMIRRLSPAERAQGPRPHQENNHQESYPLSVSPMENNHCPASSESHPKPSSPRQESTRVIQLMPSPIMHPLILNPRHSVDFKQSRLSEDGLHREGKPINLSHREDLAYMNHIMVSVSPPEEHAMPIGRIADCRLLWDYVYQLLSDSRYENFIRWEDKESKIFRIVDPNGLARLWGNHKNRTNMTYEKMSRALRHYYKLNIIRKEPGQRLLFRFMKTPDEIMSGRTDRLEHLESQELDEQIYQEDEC
HSF1, sequence (Q00613 whole entry): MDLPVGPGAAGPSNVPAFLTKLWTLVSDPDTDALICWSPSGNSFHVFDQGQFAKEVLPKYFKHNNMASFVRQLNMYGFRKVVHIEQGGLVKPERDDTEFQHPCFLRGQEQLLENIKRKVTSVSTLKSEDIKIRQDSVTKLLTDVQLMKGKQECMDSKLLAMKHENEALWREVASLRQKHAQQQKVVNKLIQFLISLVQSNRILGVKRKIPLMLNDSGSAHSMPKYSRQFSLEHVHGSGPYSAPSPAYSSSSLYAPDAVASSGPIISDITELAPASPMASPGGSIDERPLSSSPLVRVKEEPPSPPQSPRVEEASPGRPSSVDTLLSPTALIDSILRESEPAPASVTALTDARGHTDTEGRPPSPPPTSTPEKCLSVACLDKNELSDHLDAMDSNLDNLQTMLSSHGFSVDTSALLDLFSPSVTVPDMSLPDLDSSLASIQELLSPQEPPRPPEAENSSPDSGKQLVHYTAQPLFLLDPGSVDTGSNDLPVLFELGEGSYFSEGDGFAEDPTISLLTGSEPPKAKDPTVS

As to CCTTCT, the binding signal in the test with FEV is 1.59 fold enrichment (6-mer frequency, TF over GST control); in the test with ETV5, 1.59 fold enrichment (6-mer frequency, TF over GST control); with HSF1, 2.98 fold enrichment (6-mer frequency, TF over GST control); with SPIC, 1.63 fold enrichment (6-mer frequency, TF over GST control); with ELF4, 1.76 fold enrichment (6-mer frequency, TF over GST control); with ELK4, 1.68 fold enrichment (6-mer frequency, TF over GST control). The binding signal in the test with ETV2 was 1.65 fold enrichment (6-mer frequency, TF over GST control); with ELF3, 1.54 fold enrichment (6-mer frequency, TF over GST control); with CRX, 1.92 fold enrichment (6-mer frequency, TF over GST control); with ETV1, 1.63 fold enrichment (6-mer frequency, TF over GST control); with ERF it was 1.5 fold enrichment (6-mer frequency, TF over GST control); in the test with ETV3L, 1.62 fold enrichment (6-mer frequency, TF over GST control). Moreover, the binding signal with ETS2 is 1.53 fold enrichment (6-mer frequency, TF over GST control); in the test with SPDEF, 1.84 fold enrichment (6-mer frequency, TF over GST control); with ETV7 it was 1.45 fold enrichment (6-mer frequency, TF over GST control); with ELF5, 1.86 fold enrichment (6-mer frequency, TF over GST control); with ETV3, 1.44 fold enrichment (6-mer frequency, TF over GST control); in the test with ETV6, 1.58 fold enrichment (6-mer frequency, TF over GST control).

For the origin of these results see paper PMC7862700, “An all-to-all approach to the identification of sequence-specific readers for epigenetic DNA modifications on cytosine”.
